The values below come from PubChem BioAssay AID651592 (Sanford-Burnham Center for Chemical Genomics, 2012).

This assay addresses Interleukin-8 (Homo sapiens) (UniProt P10145). Kind of assay: inhibitors of NFkB activation in CF airway cells, SAR follow-up, KKLEB cells, panel, IL8 HTRF, NFkB-GFP (AID 651592).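 Also: immortalized cystic fibrosis airway epithelial KKLEB cells with an NF-kB GFP reporter.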 The conditions noted are these: PAF/TNFa-induced NFkB-GFP / IL8 HTRF, mean of runs. (In general: TR-FRET usually uses a lanthanide donor and a delayed reading to cut background.)

Activity calls are given as the source filed them.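 The calls were made as follows: active = NF-kB reporter IC50 at most 10 µM, IL-8 IC50 within fivefold of it with bacterial filtrate but not with TNF-alpha; inactive = the rest.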

Interleukin-8 (Homo sapiens), sequence (P10145 whole entry, looked up): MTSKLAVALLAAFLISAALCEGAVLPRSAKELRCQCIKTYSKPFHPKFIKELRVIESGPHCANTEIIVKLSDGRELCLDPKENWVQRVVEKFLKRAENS

With `O=C(Nc1ccc(N2CCN(C(=O)c3ccccc3F)CC2)cc1)c1cccc(Br)c1`, the call was active.

As for `O=C(Nc1ccc(N2CCN(C(=O)c3ccccc3)CC2)cc1)c1cccc(Br)c1`, the compound was classed as active.

For the compound `O=C(Nc1ccc(N2CCN(C(=O)c3ccccc3)CC2)cc1)c1cccnc1`, the outcome was active.

In the case of `O=C(Nc1ccc(N2CCN(C(=O)c3ccccc3)CC2)cc1)c1cc(Br)cc(Br)c1`, the outcome was active.

For the compound `CCOc1ccc(NCc2cc3c(-c4ccc(OC)c(OC)c4)nn(-c4ccccc4)c3[nH]c2=O)cc1`, the compound was classed as active.

Regarding `CCOc1ccc(NCc2cc3c(C(C)(C)C)nn(-c4ccc(Cl)cc4)c3[nH]c2=O)cc1`, the compound was called active.

In the case of `O=C(Nc1ccc(N2CCN(C(=O)c3ccc(F)cc3)CC2)cc1)c1cc(Br)cc(Br)c1`, the outcome was active.

For `Cc1ccc(NCc2cc3c(C(C)(C)C)nn(-c4ccccc4)c3[nH]c2=O)cc1`, the compound was called active.

With `O=C(Nc1ccc(N2CCN(C(=O)c3ccc(F)cc3)CC2)cc1)c1cccc(Br)c1`, the outcome was active.

Consider `O=C(Nc1ccc(N2CCN(C(=O)c3ccccc3Cl)CC2)cc1)c1cc(Br)cc(Br)c1`, for which the outcome was active.

Consider `O=C(Nc1ccc(N2CCN(C(=O)c3ccccc3)CC2)cc1)c1ccccc1`, for which the compound was called active.

Regarding `O=C(Nc1ccc(N2CCN(C(=O)c3ccc(F)cc3)CC2)cc1)c1ccccc1`, the call was active.

Turning to `O=C(Nc1ccc(N2CCN(C(=O)c3ccccc3F)CC2)cc1)c1ccccn1`, the compound was called active.

As for `O=C(Nc1ccc(N2CCN(C(=O)c3ccccc3F)CC2)cc1)c1ccncc1`, the call was active.

As to `CCOc1ccc(NCc2cc3c(C)nn(-c4ccccc4)c3[nH]c2=O)cc1`, the outcome was inactive.

As to `O=C(Nc1ccc(N2CCN(C(=O)c3ccc(F)cc3)CC2)cc1)c1cccnc1`, the call was active.

For `CCOc1ccc(NCc2cc3c(C(C)(C)C)nn(-c4ccccc4)c3[nH]c2=O)cc1`, the call was active.

As to `O=C(Nc1ccc(N2CCN(C(=O)c3ccc(F)cc3)CC2)cc1)c1ccccn1`, the outcome was active.

Turning to `O=C(Nc1ccc(N2CCN(C(=O)c3ccc(F)cc3)CC2)cc1)c1cncc(Br)c1`, the outcome was inactive.

As to `O=C(Nc1ccc(N2CCN(C(=O)c3ccccc3F)CC2)cc1)c1cccnc1`, the result was active.

Consider `O=C(Nc1ccc(N2CCN(C(=O)c3ccccc3)CC2)cc1)c1ccncc1`, for which the outcome was active.

With `O=C(Nc1ccc(N2CCN(C(=O)c3ccccc3Cl)CC2)cc1)c1ccncc1`, the compound was called active.

Take `O=C(Nc1ccc(N2CCN(C(=O)c3ccccc3)CC2)cc1)c1cncc(Br)c1`: the compound was called inactive.

`CCOc1ccc(NCc2cc3c(-c4ccc(F)cc4)nn(-c4ccccc4)c3[nH]c2=O)cc1`: the compound was classed as inactive.

For the compound `O=C(Nc1ccc(N2CCN(C(=O)c3ccccc3Cl)CC2)cc1)c1cncc(Br)c1`, the compound was called inactive.

In the case of `O=C(Nc1ccc(N2CCN(C(=O)c3ccccc3F)CC2)cc1)c1ccccc1`, the outcome was active.

On to `Cc1ccc(CNCc2cc3c(C(C)(C)C)nn(-c4ccccc4)c3[nH]c2=O)cc1`, for which the compound was classed as active.

For `O=C(Nc1ccc(N2CCN(C(=O)c3ccc(F)cc3)CC2)cc1)c1ccncc1`, the call was active.

For the compound `O=C(Nc1ccc(N2CCN(C(=O)c3ccccc3F)CC2)cc1)c1cc(Br)cc(Br)c1`, the compound was called active.

With `O=C(Nc1ccc(N2CCN(C(=O)c3ccccc3)CC2)cc1)c1ccccn1`, the call was active.

Take `O=C(Nc1ccc(N2CCN(C(=O)c3ccccc3Cl)CC2)cc1)c1ccccn1`: the outcome was active.

For `O=C(Nc1ccc(N2CCN(C(=O)c3ccccc3Cl)CC2)cc1)c1cccnc1`, the compound was classed as active.

Regarding `O=C(Nc1ccc(N2CCN(C(=O)c3ccccc3Cl)CC2)cc1)c1ccccc1`, the compound was classed as inactive.

Turning to `O=C(Nc1ccc(N2CCN(C(=O)c3ccccc3Cl)CC2)cc1)c1cccc(Br)c1`, the call was active.
